Screens deposited in PubChem by Buhrlage Lab, Dana-Farber Cancer Institute and Novartis Institutes for BioMedical Research (Cambridge, Mass).
USP17 block = inhibitors of human USP17 deubiquitinase | AID 1645855, 2021 | inhibition, % at 50 µM | 6.5% of 47,000 active | Ubiquitin carboxyl-terminal hydrolase 17-like protein 5 (Homo sapiens), A8MUK1 | purified USP17, Ub-rhodamine cleavage fluorescence, 3 h
OTUD3 block = inhibitors of human OTUD3 deubiquitinase; purified OTUD3, Ub-rhodamine fluorescence, 2 h; inhibition, % at 25 µM; 0.7% of 47,000 active; AID 1645858, 2021
USP30 inh = inhibitors of human USP30 deubiquitinase. inhibition, % at 25 µM. purified USP30, Ub-rhodamine cleavage fluorescence. 5.3% of 47,000 active. AID 1645860, 2021
USP28 block = inhibitors of human USP28 deubiquitinase. Ubiquitin carboxyl-terminal hydrolase 28 (Homo sapiens), Q96RU2. purified USP28, Ub-rhodamine cleavage fluorescence, 30 min. inhibition, % at 25 µM. 3% of 47,000 active. AID 1645857, 2021
* marks the source's active call; other numbers are inactive results; . = not tested or not shown. Shown are actives, neighbours in structure and some others; about 11% of the full set was active somewhere. Rule as the data show it: active = inhibition above about 30%; inactive = the rest.

SMILES	USP17 block	OTUD3 block	USP30 inh	USP28 block
CCCCNC(=O)c1ccc(-c2ccccc2)nc1C	-11	-5	-5	-9
Cc1ccccc1CCNC(=O)C1CCN(c2nc3ccccc3[nH]2)CC1	3	17	.	.
O=C(Nc1cnn(-c2ncncc2N2CCCCC2)c1)C1CC1	-1	13	24	11
COC(=O)c1ccccc1NC(=O)c1sccc1Oc1ccc(F)cc1[N+](=O)[O-]	12	15	19	7
CC(=O)N1C[C@@H]2C[C@]2(c2ccccc2)C(=O)c2ncccc21	-9	-3	-16	-10
CCOC(=O)c1cc2c(ccn2C)n1CC(=O)N(Cc1ccc(Cl)cc1)c1ccccc1	43*	-34	-160	-10
O=C(NCCc1nc2ccccc2n1CCCOc1ccccc1Cl)C1CCCCC1	83*	33*	79*	24
CNC(=O)Cn1cnc2c(c(C)c(C)n2-c2ccc(Cl)cc2)c1=O	50*	3	-38	0
O=C(Nc1ccc(Cl)cc1)c1cnn2c(-c3ccccc3)cc(-c3ccccc3)nc12	9	7	5	-1
CCOc1ccc2nc(SCc3cn4cc(Cl)ccc4n3)[nH]c2c1	9	2	21	41*
Cc1cccc(C(=O)Nc2ccc3c(c2)nc(CSc2nccc(C)n2)n3C)c1	5	1	26	93*
Cn1cc(CN2C[C@H]3C[C@H]4[C@](C2)(CN(Cc2ccc(Cl)cc2)S4(=O)=O)O3)cn1	-11	-1	5	-5
Cn1c(SCC(=O)Nc2ccccc2Br)nnc1-c1ccccn1	9	8	14	8
CCC(Sc1nc2cc(OC)c(OC)cc2c2nc(C)nn12)C(=O)Nc1cccc(C)c1 (centres undefined)	-1	0	0	-2
Cc1ccc(NC(=O)Cc2nnc3c(-c4nc(C5CC5)no4)cccn23)cc1	52*	18	36*	29
CCN(Cc1ccccc1)C(=O)Cn1cnc(S(=O)(=O)N2CCCCC2)c1	10	8	14	11
O=C(COc1ccccc1)N1CCC2(CC1)NC(=O)N(Cc1ccc(Cl)cc1)C2=O	.	-17	-18	-14
COc1cnc(-c2ccccn2)nc1Sc1ccc(C)cc1	7	26	60*	19
CNC1CCc2cc(OC)c(OC)c(OC)c2-c2ccc(NCCc3ccc(OC)c(OC)c3)c(=O)cc21 (centres undefined)	-33	-28	-50	-24
Clc1cccc(-n2cc(-c3ccccc3)c3c(NCc4ccccn4)ncnc32)c1	70*	7	75*	53*
O=C(NC1CCCC1)C1CN(C(=O)c2ccccc2F)CC12CCOCC2 (centres undefined)	11	13	3	5
CCN(c1ccccc1)S(=O)(=O)c1cc(C(=O)Nc2nc3ccc(OC)cc3s2)c(Cl)cc1Cl	16	3	-35	4
O=C(Nc1ccc2c(c1)N(C(=O)C1CCCC1)CC2)c1c(F)cccc1F	32*	7	24	93*
COc1ccc(-c2cc3c(=O)n(CC(=O)Nc4ccc(Cl)cc4)ccn3n2)cc1	19	15	19	11
Cc1cccc(NC(=O)c2ccc(C)c(C)c2)c1	3	5	-6	34*
SMILES	USP17 block	OTUD3 block	USP30 inh	USP28 block
CNC(=O)c1c2n(c3ncccc13)CCN(C(=O)c1ccccc1OC)C2	0	4	0	0
COc1ccccc1-c1nc(Cn2nnc(C(=O)Nc3cc(C)cc(C)c3)c2N)c(C)o1	66*	-9	35*	0
CCC(C)N1CNc2c(c(=O)[nH]c(=O)n2Cc2ccco2)C1 (centres undefined)	.	13	39*	-4
Cc1cc(=O)oc2cc(NC(=O)c3ccc(-n4cnnn4)cc3)ccc12	44*	11	27	3
Cc1cc(-c2nnc(CN3CCN(c4ccc(C(F)(F)F)cn4)CC3)o2)c(C)o1	-3	-8	-18	-9
O=C(NC1CCCC1)c1ccc(Cn2c(=O)c3ccccc3n(Cc3ccc(F)cc3)c2=O)cc1	8	10	3	8
O=C(NCc1ccccc1Cl)c1ccc(-c2nnc(-c3ccccc3)o2)cc1	62*	16	36*	8
CCc1ccccc1NC(=O)Cn1c(N2CCCC2)nc(C)cc1=O	6	3	17	1
CC1=C(C)C(N(c2ccccc2)c2ccccc2)N(CCC(C)C)C1=O (centres undefined)	76*	10	16	16
Cc1cccc(-c2nc3n(CC(=O)Nc4ccc(Cl)cc4)c(C)cc(=O)n3n2)c1	68*	8	26	6
O=C(Cn1nc(-c2ccc3c(c2)OCCO3)ccc1=O)Nc1ccc(Oc2ccccc2)cc1	31*	0	20	12
Cc1cccc(O)c1-c1nc2c(-c3nc4c(C(=O)O)cccc4o3)cccc2o1	47*	33*	-8	17
Cn1cccc1C1CCCCCN1C(=O)c1cnccn1 (centres undefined)	0	1	.	.
COc1ccc(NC(=O)N2CCN(C3=CC4=NC(C)CN4C=N3)CC2)c(C)c1 (centres undefined)	-33	-3	-4	-4
CC(C)(C)c1ccc(C(=O)Nc2ccc(O)c(-c3nc4cnccc4o3)c2)cc1	2	0	-2	-5
CCOc1ccccc1NC(=O)COc1cc(OC)ccc1C(=O)c1ccccc1	10	20	20	56*
O=C(c1ccccc1)N1CCCC(c2nncn2-c2ccccc2)C1 (centres undefined)	-1	1	-4	-4
CCOC(=O)c1cc2c(ccn2-c2ccc(F)cc2)n1CC(=O)NC1CCCCC1	25	16	0	14
c1cc2cc(CN3CCN(c4cnn5c(C6CC6)nnc5c4)CC3)ccc2[nH]1	1	-3	-10	-1
SC(COCc1ccccc1)CN1CCN(c2ccccc2)CC1 (centres undefined)	23	33*	44*	24
COC(=O)c1ccc(NC(=O)C[n+]2cc(-c3ccc(Cl)cc3)n3c2CCC3)cc1	-15	2	21	6
CCN1CCN(C(=O)CCCN(c2ccccc2)S(C)(=O)=O)CC1	62*	15	35*	22
O=C1c2[nH]nc(-c3ccccc3O)c2C(c2ccc(F)cc2)N1Cc1ccco1 (centres undefined)	39*	13	52*	52*
Cc1ccc(C)c(CN2C(=O)c3ccccc3S(=O)c3ccc(C(=O)N4CCN(c5ccccn5)CC4)cc32)c1 (centres undefined)	18	7	39*	24
CCn1c(=O)c(-c2ccc(C(=O)Nc3cc(C)ccc3OC)cc2)nc2cccnc21	37*	8	21	11
SMILES	USP17 block	OTUD3 block	USP30 inh	USP28 block
CC(C)CCN1Cc2c(C(=O)NCc3ccccc3)ncn2-c2ccccc2S1(=O)=O	19	26	42*	23
Cc1cccc(N2CCC3(CCCN(C(=O)c4cnccn4)C3)C2)n1 (centres undefined)	-27	-89	-10	0
O=C(NC1CC1)C1CCCCN1S(=O)(=O)c1ccc(Br)cc1 (centres undefined)	2	9	1	2
N#Cc1cn(CC(=O)N2CCc3ccccc32)c2ccccc12	-18	2	53*	52*
COc1ccccc1C(=O)N(Cc1ccccc1F)C1CCS(=O)(=O)C1 (centres undefined)	0	-2	2	-5
COc1ccc(N2CCN(CC(O)COCc3ccc(Cl)cc3)CC2)cc1 (centres undefined)	.	-4	-52	-14
